Only some compounds are listed: those with a hit (about 2.3% of all), similar ones and a draw of the others.
Mcl1-Noxa inh: Mcl-1/Noxa interaction inhibition. inhibition, % at 21.7 µM. TR-FRET Mcl-1/Noxa peptide binding, 2 h. Q07820. actives 1.5% (n = 220,000);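 active = compounds that cut the protein-peptide binding signal by more than 50% relative to plate controls in a single-dose test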;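 also: His-tagged Mcl-1 with rhodamine Noxa BH3 peptide and terbium anti-His antibody; 0% = Mcl-1 plus Noxa peptide wells and 100% = peptide-only wells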
Target sequence (Q07820 whole entry, looked up): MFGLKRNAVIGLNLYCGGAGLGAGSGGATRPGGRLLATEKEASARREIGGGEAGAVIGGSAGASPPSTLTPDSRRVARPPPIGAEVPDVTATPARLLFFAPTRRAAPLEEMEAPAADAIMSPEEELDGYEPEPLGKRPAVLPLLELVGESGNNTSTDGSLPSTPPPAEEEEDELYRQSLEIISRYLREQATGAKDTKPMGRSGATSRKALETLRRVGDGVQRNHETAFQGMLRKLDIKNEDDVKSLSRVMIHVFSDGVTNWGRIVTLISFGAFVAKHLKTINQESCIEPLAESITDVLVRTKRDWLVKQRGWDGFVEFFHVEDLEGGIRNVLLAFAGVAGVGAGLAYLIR
Mcl1 Bid PPI: Mcl-1/Bid interaction inhibition; TR-FRET Mcl-1/Bid-Dy647 peptide binding, 1536-well; inhibition, % at 21.7 µM; actives 0.97% (n = 220,000); AID 1021;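 active = compounds that cut the binding signal by more than half at the single screening dose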;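 also: His-tagged Mcl-1 with europium anti-His antibody binding Bid BH3 peptide; 0% = Mcl-1 plus peptide wells and 100% = peptide-only wells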
GLD-1 RNA inh: GLD-1-TGE RNA interaction inhibition (C. elegans). Q17339. purified GLD-1 + fluorescein TGE RNA, fluorescence polarization. inhibition, % at 5.96 µM. actives 0.44% (n = 320,000);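 active = percent inhibition above a per-plate cutoff, the plate mean of test compounds plus 3 SD, cut at about 30% in these data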;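 also: 0% = DMSO wells with GLD-1 and probe and 100% = wells lacking GLD-1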
MCL1-BIM inh: disrupts human MCL1 binding to BIM-BH3 peptide; GST-MCL1 / FITC-Bim-BH3 fluorescence polarization; inhibition, % at 10.9 µM; actives 0.68% (n = 320,000); Q07820;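 active = inhibition above the mean inhibition of all tested compounds plus 3 SD, set per campaign, cut at about 40% in these data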;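 also: 0% = DMSO wells and 100% = unlabeled Bim-BH3 peptide control; higher means more loss of mP so more displacement of Bim peptide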
BCLXL inh: Bcl-xL (human) inhibition. GST-Bcl-xL / FITC-Bim BH3 peptide fluorescence polarization. inhibition, % at 10.9 µM. actives 0.7% (n = 320,000). AID 2129;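 active = inhibition above the mean of all tested compounds plus 3 SD, cutoff set per campaign, cut at about 30% in these data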;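 also: 0% = DMSO wells and 100% = unlabeled Bim-BH3 peptide competitor; inhibitors lower millipolarization by displacing the labeled peptide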
Target sequence (Q07817 whole entry, looked up): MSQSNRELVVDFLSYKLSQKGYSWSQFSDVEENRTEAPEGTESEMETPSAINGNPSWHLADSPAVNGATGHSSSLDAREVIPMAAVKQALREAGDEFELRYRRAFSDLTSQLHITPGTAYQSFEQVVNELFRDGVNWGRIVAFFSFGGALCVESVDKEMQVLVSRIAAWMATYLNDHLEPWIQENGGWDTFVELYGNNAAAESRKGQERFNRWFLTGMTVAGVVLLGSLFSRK
Bim-Mcl-1: inhibitors of Bim-Mcl-1 interaction, human; inhibition, % at 10 µM; Q07820; Bead-based flow cytometry, Bim peptide-Mcl-1 binding; actives 0.1% (n = 190,000); AID 1009; in the data active = inhibition above about 40%;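 also: 0% = no compound tracer wells and 100% = peptide blocker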
Bcl-xL conf: Bcl-xL (human) inhibition, MCL1 counter-screen confirmation. shares compounds with MCL1-BIM inh. GST-Bcl-xL / FITC-Bim BH3 peptide FP binding. inhibition, % at 10.9 µM. actives 54% (n = 1,700);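 active = inhibition above a cutoff equal to the mean inhibition of all tested compounds plus 3 SD, cut at about 30% in these data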;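 also: 0% = DMSO wells and 100% = unlabeled Bim BH3 control peptide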
MCL1 inh confirm: MCL1-BIM-BH3 interaction inhibition, confirmation; GST-MCL1 / FITC-Bim-BH3 fluorescence polarization; shares compounds with MCL1-BIM inh; inhibition, % at 10.9 µM; actives 61% (n = 1,700);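 active = inhibition above the average of all tested compounds plus 3 SD, cut at about 40% in these data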;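 also: 0% = DMSO wells and 100% = unlabeled Bim-BH3 control peptide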
* marks the source's active call; other numbers are inactive results.

Results for COc1ccccc1N1CC(C(=O)Nc2nnc(SCC(=O)N3CCOCC3)s2)CC1=O (centres undefined) ?
GLD-1 RNA inh: 1; MCL1-BIM inh: 11; BCLXL inh: 5

Results for N=C1/C(=C/c2coc3ccccc3c2=O)C(=O)N=C2SC(c3ccco3)=NN12 ?
Mcl1-Noxa inh: 46; Mcl1 Bid PPI: -82; GLD-1 RNA inh: -35; MCL1-BIM inh: -52; BCLXL inh: -26

Results for Cc1ccc(C(=O)N2CCCN(c3nc4cc5c(cc4cc3C#N)OCO5)CC2)cc1 ?
GLD-1 RNA inh: 58*; MCL1-BIM inh: 98*; BCLXL inh: 87*; Bcl-xL conf: -3; MCL1 inh confirm: -5

How did O=C(O)c1cc(-c2ccco2)nn1-c1cccc(Cl)c1 do in these assays?
Mcl1-Noxa inh: 69*; Mcl1 Bid PPI: 1; GLD-1 RNA inh: -11; MCL1-BIM inh: 82*; BCLXL inh: 31*; Bim-Mcl-1: -4; Bcl-xL conf: 18; MCL1 inh confirm: 38

How did C=CCOc1ccc(C2OC34CCCCC3C(C#N)(C#N)C2(C#N)C(=N)O4)cc1 (centres undefined) do in these assays?
Mcl1-Noxa inh: -4; Mcl1 Bid PPI: -87; GLD-1 RNA inh: 75*; MCL1-BIM inh: 115*; BCLXL inh: 104*; Bim-Mcl-1: 2; Bcl-xL conf: 76*; MCL1 inh confirm: 94*

How did Cc1ccc(Cl)cc1N1CCN(C(=O)c2noc(C(C)C)c2[N+](=O)[O-])CC1 do in these assays?
GLD-1 RNA inh: 2; MCL1-BIM inh: 7; BCLXL inh: 1

How did Oc1c(C=Nc2cccc3cccnc23)sc2ccccc12 do in these assays?
Mcl1-Noxa inh: -10; Mcl1 Bid PPI: 49; GLD-1 RNA inh: -152; MCL1-BIM inh: 128*; BCLXL inh: 80*; Bim-Mcl-1: -9; Bcl-xL conf: 37*; MCL1 inh confirm: 99*

Results for O=S(=O)(c1ccc(C2CCCCC2)cc1)N1CCOCC1 ?
Mcl1-Noxa inh: 4; Mcl1 Bid PPI: 3; GLD-1 RNA inh: 0; MCL1-BIM inh: -3; BCLXL inh: -1; Bim-Mcl-1: 0

How did CCCCC1=CC2=C(c3ccco3)C(=O)C(C)(OC(=O)c3ccc(OC)cc3)C(=O)C2=CN1CC1CC1 (centres undefined) do in these assays?
Mcl1-Noxa inh: 22; Mcl1 Bid PPI: -137; GLD-1 RNA inh: 14; MCL1-BIM inh: 13; BCLXL inh: 18

Results for N#CCN(CC#N)C(=O)C1c2ccccc2Oc2ccccc21 ?
GLD-1 RNA inh: active; MCL1-BIM inh: active; BCLXL inh: active; Bcl-xL conf: 6; MCL1 inh confirm: 11

How did N#CC1=C(N)C(C#N)(C#N)C(c2cccnc2)C2CC(c3ccccc3)CC=C12 (centres undefined) do in these assays?
Mcl1-Noxa inh: 7; Mcl1 Bid PPI: -19; GLD-1 RNA inh: 103*; MCL1-BIM inh: 135*; BCLXL inh: 110*; Bim-Mcl-1: -3; Bcl-xL conf: 11; MCL1 inh confirm: 14

How did COc1ccc(S(=O)(=O)/N=C2/NC(=O)/C(=C/c3ccco3)S2)cc1 do in these assays?
Mcl1-Noxa inh: 9; Mcl1 Bid PPI: -40; GLD-1 RNA inh: 10; MCL1-BIM inh: 42*; BCLXL inh: 22; Bim-Mcl-1: -2; Bcl-xL conf: 18; MCL1 inh confirm: 24

Results for CCCCC1=CC2=C(c3ccco3)C(=O)C(C)(OC(=O)c3ccc(OC)cc3)C(=O)C2=CN1C1CCCC1 (centres undefined) ?
GLD-1 RNA inh: 92*; MCL1-BIM inh: 135*; BCLXL inh: 112*; Bcl-xL conf: 64*; MCL1 inh confirm: 79*

Results for COc1ccc(S(=O)(=O)/N=C2/NC(=O)/C(=C\c3ccco3)S2)cc1 ?
Mcl1-Noxa inh: 29; Mcl1 Bid PPI: -26; GLD-1 RNA inh: -2; MCL1-BIM inh: 55*; BCLXL inh: 28; Bim-Mcl-1: -7; Bcl-xL conf: 13; MCL1 inh confirm: 11

Results for CCOC(=O)C/C(C)=N/NC(=O)CNc1cccc(Cl)c1C ?
Mcl1-Noxa inh: -10; Mcl1 Bid PPI: -15; GLD-1 RNA inh: 1; MCL1-BIM inh: 43*; BCLXL inh: 6; Bim-Mcl-1: 0; Bcl-xL conf: 1; MCL1 inh confirm: 2

Results for CCCCC1=CC2=C(c3ccco3)C(=O)C(C)(OC(=O)c3ccc(OC)cc3)C(=O)C2=CN1CC(C)C (centres undefined) ?
Mcl1-Noxa inh: -31; Mcl1 Bid PPI: -91; GLD-1 RNA inh: 15; MCL1-BIM inh: 13; BCLXL inh: 19

How did Cc1cc(-c2ccco2)c(C#N)c2nc3ccccc3n12 do in these assays?
GLD-1 RNA inh: -14; MCL1-BIM inh: 128*; BCLXL inh: 85*; Bim-Mcl-1: 4; Bcl-xL conf: 127*; MCL1 inh confirm: 173*

Results for O=C(c1ccccc1-c1ncc[nH]1)N1CCCC(Nc2ccc(F)cc2)C1 (centres undefined) ?
GLD-1 RNA inh: 7; MCL1-BIM inh: -2; BCLXL inh: 5

What do the screens show for `COc1ccccc1C(NC(C)=O)c1cc(Cl)c2cccnc2c1O` (centres undefined)?
GLD-1 RNA inh: -1; MCL1-BIM inh: -2; BCLXL inh: 8

How did CCOc1ccc(S(=O)(=O)N(C(=O)c2ccco2)c2cc3sc(=O)oc3c3ccccc23)cc1 do in these assays?
Mcl1-Noxa inh: 24; Mcl1 Bid PPI: -12; GLD-1 RNA inh: -3; MCL1-BIM inh: 38; BCLXL inh: 14; Bim-Mcl-1: -3

Results for O=Cc1c(-c2ccc(Cl)cc2)oc2ccc(O)cc12 ?
GLD-1 RNA inh: 7; MCL1-BIM inh: 7; BCLXL inh: 3

How did FC(F)(F)c1ccccc1/C=N/n1c(COc2ccccc2)n[nH]c1=S do in these assays?
GLD-1 RNA inh: 3; MCL1-BIM inh: -18; BCLXL inh: -5

How did Nc1nc2ccccc2nc1N do in these assays?
Mcl1-Noxa inh: 14; Mcl1 Bid PPI: -1; GLD-1 RNA inh: -2; MCL1-BIM inh: 6; BCLXL inh: 15; Bim-Mcl-1: 6

Results for Cc1ccc(-c2ccc(/C=C(\C#N)C(=O)Nc3cc(C)nn3-c3ccccc3)o2)cc1 ?
Mcl1 Bid PPI: 64*; GLD-1 RNA inh: 120*; MCL1-BIM inh: active; BCLXL inh: 123*; Bim-Mcl-1: -3; Bcl-xL conf: active; MCL1 inh confirm: active
